High-throughput results as filed in PubChem BioAssay.
ADAM17 inh: inhibitors of human ADAM17; recombinant ADAM17, EDANS/DABCYL FRET peptide cleavage; inhibition, % at 6.95 µM; 370,000 compounds, 0.83% hits; AID 720648;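 active means inhibition above the mean of compounds lying between control limits plus 3 SD, set per campaign, cut at about 8.5% in these data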
PLC-gamma1 inh: PLC-gamma1 (human) inhibition, primary screen. P19174. purified PLC-gamma1, fluorogenic substrate, fluorescence. inhibition, % at 12.2 µM. 370,000 compounds, 0.84% hits. AID 720700
PLCb3 inh: inhibitors of human phospholipase C beta3; Purified PLC-beta3, fluorogenic substrate, fluorescence; inhibition, % at 12.2 µM; Q01970; 370,000 compounds, 0.18% hits; in the data active means inhibition above about 11%
Rce1 inhib: inhibitors of yeast Ras-converting enzyme; Q03530; AID 2563; 290,000 compounds, 0.27% hits; calls only; yeast membranes, quenched prenylated peptide cleavage fluorescence;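 active means fall in fluorescence gain of 50% or more versus controls, with final raw signal at or below 3038400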
ADAM10 inh: inhibitors of human ADAM10; O14672; recombinant ADAM10, EDANS/DABCYL FRET peptide cleavage, 3 h; inhibition, % at 7 µM; 370,000 compounds, 0.62% hits; AID 720582;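 active means inhibition above a per-campaign cutoff equal to the mean of compounds falling between control-based bounds plus 3 SD, cut at about 20% in these data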
Target sequence (O14672 214-748 limits assumed): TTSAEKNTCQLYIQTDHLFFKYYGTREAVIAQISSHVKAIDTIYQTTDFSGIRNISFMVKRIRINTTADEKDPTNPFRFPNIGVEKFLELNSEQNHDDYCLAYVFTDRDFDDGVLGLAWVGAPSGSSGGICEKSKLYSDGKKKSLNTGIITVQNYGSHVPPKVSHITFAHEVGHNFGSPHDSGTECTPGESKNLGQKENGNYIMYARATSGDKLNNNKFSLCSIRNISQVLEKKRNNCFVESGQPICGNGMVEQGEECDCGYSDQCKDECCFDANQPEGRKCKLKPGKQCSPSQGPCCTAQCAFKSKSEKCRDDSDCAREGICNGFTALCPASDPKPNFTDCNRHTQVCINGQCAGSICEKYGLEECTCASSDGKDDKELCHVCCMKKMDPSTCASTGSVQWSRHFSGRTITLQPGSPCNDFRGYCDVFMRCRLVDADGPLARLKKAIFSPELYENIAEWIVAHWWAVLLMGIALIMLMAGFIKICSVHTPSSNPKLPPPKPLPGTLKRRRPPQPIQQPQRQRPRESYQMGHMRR
PLCgamma1 ctr: PLC-gamma1 inhibition, counter-screen for PLC-beta3 hits; shares compounds with PLC-gamma1 inh; purified PLC-gamma1, fluorogenic substrate, fluorescence; inhibition, % at 12.3 µM; 3,300 compounds, 3.1% hits; AID 743258
PLCbeta3 conf: human PLC-beta3 inhibition, confirmation | inhibition, % at 12.3 µM | purified PLC-beta3, fluorogenic substrate fluorescence | AID 743261 | shares compounds with PLC-gamma1 inh | 3,300 compounds, 1% hits; in the data active means inhibition above about 11%
Large screens that a line does not name were inactive (follow-up assays come after a bar, where shown); ! = not active in a repeat. Hits are enriched below; roughly 2.1% of the tested compounds scored in any of these assays. Unless noted, no stated cut-off is given here; in the data, active means inhibition above about 9.5%; inactive means the rest.

O=C(NC1CCN(Cc2ccccc2)CC1)c1ccccc1OCc1ccccc1Cl	none
O=C(NCCOc1ccccc1F)c1ccc2c(=O)n3c(nc2c1)CCC3	none (no result: Rce1 inhib)
COc1cccc(CN2C(=O)N(C(C)C)C(N(O)C(=O)NC(C)C)C2(C)C)c1OC (stereo unspecified)	PLC-gamma1 inh 13.6, PLCb3 inh 14.7 | PLCgamma1 ctr inactive | PLCbeta3 conf inactive
COCC(C)n1c(-c2ccc3c(c2)NC(=O)CO3)csc1=Nc1ccc(OC(F)F)cc1 (stereo unspecified)	PLC-gamma1 inh 12.2! | PLCgamma1 ctr inactive | PLCbeta3 conf inactive
Fc1ccc(-[n+]2nc(Nc3ccccc3)sc2-c2c(Cl)cccc2Cl)cc1	PLC-gamma1 inh 11, PLCb3 inh 15 | PLCgamma1 ctr inactive | PLCbeta3 conf inactive
Cc1cc2oc(C(=O)Nc3nonc3C)c(C)c2cc1Cl	PLC-gamma1 inh 13 | PLCgamma1 ctr inactive | PLCbeta3 conf inactive
O=S1(=O)N[C@H](c2ccccc2)COc2cc(Br)ccc21	none (no result: Rce1 inhib)
O=C(Nc1ccccc1)C1CCN(C(=O)c2ccccc2)CC1	PLCb3 inh 12 | PLCgamma1 ctr inactive | PLCbeta3 conf inactive
CC(C)(C)C(=O)OCc1cn(-c2ccccc2)nn1	PLC-gamma1 inh 11 | PLCgamma1 ctr inactive | PLCbeta3 conf inactive
O=C(Nc1ccc2c(c1)OCO2)C1CC(c2ccc(Cl)cc2)=NO1 (stereo unspecified)	none
CC(C)CC(N)c1csc(NC(=O)c2cc(C(C)(C)C)nn2Cc2ccccc2)n1 (stereo unspecified)	PLC-gamma1 inh 16 (no result: Rce1 inhib) | PLCgamma1 ctr inactive | PLCbeta3 conf inactive
Cn1nc(C(C)(C)C)cc1C(=O)N1CCCC(c2cc(C(=O)Nc3ccccc3Cl)no2)C1 (stereo unspecified)	none (no result: Rce1 inhib)
NC(=O)C1CCN(C(=O)/C(=C/c2ccccc2)NC(=O)c2ccccc2)CC1	none
CNS(=O)(=O)c1cccc(C(=O)OCC(=O)Nc2ccc3ccccc3c2)c1	none (no result: Rce1 inhib)
N=c1sccn1CC(=O)NCCc1ccc(Cl)cc1	PLC-gamma1 inh 10 | PLCgamma1 ctr inactive | PLCbeta3 conf inactive
COCc1cc(C)nc(OCC(=O)N/N=C/c2ccc(-c3cc([N+](=O)[O-])ccc3Cl)o2)c1C#N	none
Cc1ccc(/C=C/C(=O)O)cc1S(=O)(=O)N1CCc2ccccc2C1	PLC-gamma1 inh 11 | PLCgamma1 ctr inactive | PLCbeta3 conf inactive
CN1C(=O)SC(Nc2ccccc2)C1=O (stereo unspecified)	PLC-gamma1 inh 9.5 | PLCgamma1 ctr inactive | PLCbeta3 conf inactive
CC1Cc2nc(SCC(=O)NCC3CCCO3)n(Cc3ccccc3)c(=O)c2S1 (stereo unspecified)	PLC-gamma1 inh 9.6 | PLCgamma1 ctr inactive | PLCbeta3 conf inactive
C=CCn1c(C)c(C(C)=O)c(N2CCN(C(c3ccccc3)c3ccccc3)CC2)nc1=S	none
COc1ccc(NC(=S)N(CCN2CCOCC2)Cc2cc3cc4c(cc3[nH]c2=O)OCCO4)cc1	none
CCOC(=O)[C@]12CCCCC/C=C\1N(CCc1ccc(Cl)cc1)C(=O)[C@H]2CC(=O)NCc1cccs1	none (no result: Rce1 inhib)
Cc1cc(C(=O)OCC(=O)c2cccc([N+](=O)[O-])c2)c2ccccc2n1	PLCb3 inh 14 | PLCgamma1 ctr inactive | PLCbeta3 conf inactive
Clc1ccccc1-c1nnc2sc(C3COc4ccccc4O3)nn12 (stereo unspecified)	PLC-gamma1 inh 11 (no result: Rce1 inhib) | PLCgamma1 ctr inactive | PLCbeta3 conf inactive
O=C(CSC1=NS(=O)(=O)c2cc(Cl)ccc2N1)Nc1cccc(F)c1	none
CC(C)(C)c1nc(CN2CCOCC2)cc(CN2CCOCC2)c1O	none
CC(=O)c1cccc(-c2ccc3c(c2)C(C)(Cc2ccccc2C#N)C(=O)N3)c1 (stereo unspecified)	none (no result: Rce1 inhib)
Cc1c(SCCO)c(=O)[nH]c2cc3c(cc12)OCO3	none
COC(=O)N1CCCCC1c1cc(C(=O)NCc2ccc(Cl)c(Cl)c2)no1 (stereo unspecified)	none (no result: Rce1 inhib)
CC(=O)NC(c1ccccc1)c1nc(-c2ccc(Cl)cc2)cs1 (stereo unspecified)	none (no result: Rce1 inhib)
Cc1[nH]c2ccccc2c1CC(=O)Nc1ccc(Nc2cccnc2)c(-c2ccc(Oc3ccccc3)cc2)c1	none (no result: Rce1 inhib)
COCCCNC(=O)CS(=O)Cc1nc(-c2cccc(OC)c2)oc1C (stereo unspecified)	PLC-gamma1 inh 66 | PLCgamma1 ctr inactive | PLCbeta3 conf inactive
COc1ccc(CNC(=O)C(C)Cc2ccccc2)cc1O (stereo unspecified)	PLC-gamma1 inh 12 | PLCgamma1 ctr inactive | PLCbeta3 conf inactive
O=C(O)c1ccc2c(c1)SC1=NS(=O)(=O)CCN12	none
C/C(=N\Nc1ccc(F)cc1F)c1ccccc1O	PLC-gamma1 inh 12 (no result: Rce1 inhib) | PLCgamma1 ctr inactive | PLCbeta3 conf inactive
Cc1ccc(CN2CCN(Cc3cccc4c3OCO4)CC2CCO)cc1 (stereo unspecified)	PLCb3 inh 15 | PLCgamma1 ctr inactive | PLCbeta3 conf inactive
Cc1ccc(Oc2nccc(-c3ccc(Cl)cc3)n2)cc1	none
CCOC(=O)[C@]12CCCCC/C=C\1N(Cc1ccc(OC)cc1)C(=O)[C@H]2CC(=O)NCc1cccs1	PLC-gamma1 inh 9.5 (no result: Rce1 inhib) | PLCgamma1 ctr inactive | PLCbeta3 conf inactive
CCOC(=O)CCCc1c[nH]c2ccccc12	none
O=C(C1CCCCC1)N1C[C@H](n2cc(C3CC3)nn2)[C@@H](O)C[C@@H]1c1ccccc1	none (no result: Rce1 inhib)
COc1c(Cl)cc(Cl)cc1CNCc1ccccc1	PLC-gamma1 inh 10.5 (no result: Rce1 inhib) | PLCgamma1 ctr inactive | PLCbeta3 conf inactive
C[C@H]1CC[C@@]2(O[C@@H](CCO)C[C@@H](O)[C@@H]2O)O1	none
N/C(Cc1ccc(Cl)c(Cl)c1)=N\OC(=O)c1cccs1	PLCb3 inh 12 | PLCgamma1 ctr inactive | PLCbeta3 conf inactive
COc1ccc(OCCCC(=O)NCc2ccco2)cc1	PLC-gamma1 inh 15.2 | PLCgamma1 ctr inactive | PLCbeta3 conf inactive
NS(=O)(=O)c1ccc(CCNC(=O)C2CCCCN2S(=O)(=O)c2ccccc2)cc1 (stereo unspecified)	PLC-gamma1 inh 12.8 | PLCgamma1 ctr inactive | PLCbeta3 conf inactive
COc1ccc(/C=C(\C)C(=O)c2c(C)cc(C)[nH]c2=O)cc1	none
CC1Cc2ccccc2N1C(=O)CN1CCN(Cc2ccccc2)CC1 (stereo unspecified)	PLC-gamma1 inh 9.8 | PLCgamma1 ctr inactive | PLCbeta3 conf inactive
O=C1COc2ccc(C(=O)COC(=O)CCCOc3ccccc3)cc2N1	PLCb3 inh 11.1 (no result: Rce1 inhib) | PLCgamma1 ctr inactive | PLCbeta3 conf inactive
NCCCC[C@@H](C(=O)N1CCNCC1)n1cc([C@@H](N)CO)nn1	PLCb3 inh 11.7 | PLCgamma1 ctr inactive | PLCbeta3 conf inactive
NCCc1nnc(SCC(=O)Nc2ccc(Br)cc2)o1	none
COc1ccc(S(=O)(=O)N2CCC(C(=O)NCCN3CCOCC3)CC2)cc1	PLC-gamma1 inh 12.5 | PLCgamma1 ctr inactive | PLCbeta3 conf inactive
